Counter-ions that a name gives are not always drawn.
System: CLZ3 (HCA2 human fibroblast dual HR-NHEJ reporter)
Assay: HR repair efficiency (tdTomato+ cells) relative to control (log10 fold); higher = more homologous recombination
Settings: 5 µM; doxycycline 0.5 ug/mL
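Also: compound given one day before doxycycline, which switches on I-SceI endonuclease expression to create double-strand breaks within the integrated reporter.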

Compound | HR repair efficiency (log10)
CN[C@@H](Cc1c[nH]c2ccccc12)C(=O)O [Abrine] | -0.21
CCCC[N+]1(C)[C@@H]2C[C@@H](OC(=O)[C@H](CO)c3ccccc3)C[C@H]1[C@@H]1O[C@@H]12 (some centres undefined) [Scopolamine Butylbromide] | 0.0357
COc1cc2c3c(c1OC)-c1ccccc1C[C@H]3N(C)CC2 [Nuciferine] | 0.137
CC1(C)[C@H]2O[C@H]2[C@H]2[C@](C)(O)[C@@H]3CCC4[C@H](O)[C@@]3(C[C@@H](O)[C@@]21O)C[C@@]4(C)O [Rhodojaponin Iii] | 0.0481
C[C@@H]1CCC=C2C(=O)C[C@H]3OOC(C)(C)[C@H]3[C@]21C [Nardosinone] | -0.0118
CCN1C[C@]2(COC)[C@H](O)C[C@H](OC)[C@@]34[C@@H]5C[C@@]6(O)[C@H](OC(=O)c7ccccc7)[C@@H]5[C@@](O)([C@@H]([C@H](OC)[C@H]23)[C@@H]14)[C@@H](O)[C@@H]6OC [Benzoylaconine] | 0.0403
CC[C@H]1CN2CC[C@@]3(C(=O)Nc4ccccc43)[C@@H]2C[C@@H]1/C(=C\OC)C(=O)OC [Isorhynchophylline] | -0.0739
CN1[C@@H]2C[C@@H](OC(=O)[C@H](CO)c3ccccc3)C[C@H]1[C@@H]1O[C@@H]12 [Scopolamine Hydrobromide] | -0.0275
O=c1ccc2cc(O[C@@H]3O[C@H](CO)[C@@H](O)[C@H](O)[C@H]3O)c(O)cc2o1 [Esculin Sesquihydrate] | 0.046
